# Results published in PubChem BioAssay (NCATS).
# “And” between values parts separate entries of the source, which are not always exact repeats. Equal entries are not always repeated. Results filed as inconclusive are left out. Values without a mark were called inactive. The source made the active and inactive calls. Calls follow the shape of the dose curve; as a rule, active = well fitted inhibition curve with a large enough effect; inconclusive = small, poorly fitted or top-dose-only effect; inactive = flat fitted curve, though single readings scatter.
# Molecular target: Luciferin 4-monooxygenase (Photinus pyralis) (UniProt P08659)
# Experiment: Biochemical firefly luciferase enzyme assay for NPC (AID 624030); also: nearly all actives have a fitted effect of over 70% in size;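 as to activity change, negative = inhibition: 0% = DMSO and -100% = full luciferase inhibition by PTC124 control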
# Conditions: purified P. pyralis luciferase, luminescence, 5 min; series mostly up to 58.6 µM; activity change, negative = inhibition: at the top concentration
# Source text: Charcot-Marie-Tooth-Association [CMTA] National Center for Advancing Translational Sciences [NCATS] Charcot-Marie-Tooth (CMT) disease was first characterized by Jean-Martin Charcot and Pierre Marie in France and, independently, by Howard Henry Tooth in England in 1886. CMT is one of the most common inherited neurological diseases, affecting approximately 1 in 2,500 Americans. […] The most prevalent type of CMT is known as CMT1A and caused by a duplication of the PMP22 gene which leads to over-expression of this protein. PMP22 is a glycosylated intrinsic membrane protein accounting for 2-5% of the myelin protein content, and its over-expression results in demyelination and subsequently axonal loss. A pair of cellular transcription-based assays was developed in the S16 rat Schwann cell lines (Hai, M., et al., 2002) stably transfected with orthogonal reporters - firefly luciferase (Fluc) and beta-lactamase (beta-Lac) - whose expression is driven by an intronic regulatory element of the PMP22 gene (Jones, E.A., et al., 2011) to recapitulate endogenous expression of PMP22. A comprehensive library of approved drugs, the NCGC Pharmaceutical Collection (Huang, R., et al., 2011), was screened in the cross-validating platform of the orthogonal reporter assays to identify drug modulators inhibitory towards PMP22 expression. A set of counter-screens was devised to address non-specific activity of the library. An ATP-dependent CellTiter-Glo assay (developed by Promega Corp) was utilized to control cell viability. In addition, biochemical Fluc enzyme assay was performed to assess direct inhibition of the Fluc enzymatic activity. References Hai, M., Muja, N., DeVries, G.H., Quarles, R.H. and Patel, P.I. Comparative analysis of Schwann cell lines as model systems for myelin gene transcription studies. J Neurosci Res, 2002. 69(4): pp 497-508 Huang, R., Southall, N., Wang, Y., Yasgar A., Shinn P., Jadhav, A. , Nguyen, D.-T. and Austin, C.P., The NCGC pharmaceutical collection: a comprehensive resource of clinically approved drugs enabling repurposing and chemical genomics. Sci Transl Med, 2011. 3(80): p. 80ps16.
# Compounds were transferred to the plates in 23nl, and one microliter/well luciferase enzyme-buffer solution (10 nM P. pyralis luciferase and 50 mM Tris Acetate final concentrations) was dispensed yielding a final reaction volume of […]. Luciferase luminescence was measured by a ViewLux plate reader within 5 minutes of enzyme-buffer addition. The % activity was determined by normalizing to the average readings of PTC124 (a positive control) relative to DMSO (0% Activity). The concentration-effect curves were then classified based on curve quality (r2), response magnitude and degree of measured activity.
# Potency is read from the fitted curve at half-maximal effect.
# Sequence of Luciferin 4-monooxygenase (Photinus pyralis) (P08659 whole entry, looked up): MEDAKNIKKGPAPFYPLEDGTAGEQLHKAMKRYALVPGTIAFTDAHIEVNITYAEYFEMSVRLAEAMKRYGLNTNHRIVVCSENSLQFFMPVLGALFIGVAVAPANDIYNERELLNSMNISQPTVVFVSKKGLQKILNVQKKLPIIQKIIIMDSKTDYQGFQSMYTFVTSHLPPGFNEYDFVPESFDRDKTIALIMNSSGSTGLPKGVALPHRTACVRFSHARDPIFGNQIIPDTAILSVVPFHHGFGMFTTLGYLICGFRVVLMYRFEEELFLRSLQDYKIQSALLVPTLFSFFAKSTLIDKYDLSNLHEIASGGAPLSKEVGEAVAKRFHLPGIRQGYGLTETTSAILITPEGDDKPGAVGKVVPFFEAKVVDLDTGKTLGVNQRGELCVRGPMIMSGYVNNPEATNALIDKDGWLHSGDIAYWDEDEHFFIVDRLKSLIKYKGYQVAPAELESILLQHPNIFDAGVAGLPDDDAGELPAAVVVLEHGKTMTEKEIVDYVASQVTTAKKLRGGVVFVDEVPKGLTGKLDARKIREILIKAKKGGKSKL
SMILES,"activity change, negative = inhibition",Potency
N#Cc1ccc2c(c1)N(CCCN1CCC(O)CC1)c1ccccc1S2,8.85%,–
Cc1cc(-c2ccc(N=Nc3ccc4c(S(=O)(=O)O)cc(S(=O)(=O)O)c(N)c4c3O)c(C)c2)ccc1N=Nc1ccc2c(S(=O)(=O)O)cc(S(=O)(=O)O)c(N)c2c1O,–,28.7 µM (active) and 14.4 µM (active)
CN1C(=O)C[C@@H](C(=O)N[C@@H](Cc2cnc[nH]2)C(=O)N2CCC[C@H]2C(N)=O)NC1=O,0.247%,–
CCCc1nc(C(C)(C)O)c(C(=O)OCc2oc(=O)oc2C)n1Cc1ccc(-c2ccccc2-c2nn[nH]n2)cc1,-12.4%,–
CC(=O)Oc1cccc(C(=O)O)c1OC(C)=O,-2.38%,–
Oc1ccc(Cl)c2c1CCC2,-6.04%,–
CC1C(=O)CC2C3(C)CCC2(C(C)C(=O)O)C(=O)C13 (stereo not given),-2.45%,–
COc1cc(NCCCC(C)N)c2ncccc2c1 (stereo not given),-12.8%,–
CC(C)O,-1.51%,–
O=[n+]1ccn([O-])c2ccccc21,-0.654%,–
O=C(O)C1=C(CSc2nnnn2CS(=O)(=O)O)CS[C@@H]2[C@H](NC(=O)[C@H](O)c3ccccc3)C(=O)N12,9.53%,–
O=P(O)(O)OP(=O)(O)O,-3.75%,–
CC(=O)[C@H]1CC[C@H]2[C@@H]3C=CC4=CC(=O)CC[C@@]4(C)[C@H]3CC[C@]12C,-0.22% [at 24.9 µM],–
NC(=O)C1c2ccccc2CCc2ccccc21,0.283%,–
Cn1c(=O)c2c(ncn2CCOC(=O)C(C)(C)Oc2ccc(Cl)cc2)n(C)c1=O,0.678%,–
O=C(O)Cc1cc(I)c(Oc2ccc(O)c(I)c2)c(I)c1,-13.4% [at 24.9 µM],–
CCN(CC)CCOC(=O)c1cccnc1,-18.4%,–
FC(F)(F)COCC(F)(F)F,0.717%,–
O=C(Nc1ccc(O)cc1)c1ccccc1O,–,14.4 µM (active)
CCc1ncnc2cc(OC)c(OC)cc12,0.284%,–

SMILES,"activity change, negative = inhibition",Potency
CC(C)Cc1ccc([C@@H](C)C(=O)NS(C)(=O)=O)cc1,-14.6%,–
FC(F)(F)C(F)(F)C(F)(F)C(F)(F)C(F)(F)F,-1.99%,–
CN[C@@H]1[C@H](O[C@H]2[C@H](O[C@H]3[C@H](O)[C@@H](O)[C@H](N=C(N)N)[C@@H](O)[C@@H]3N=C(N)N)O[C@@H](C)[C@]2(O)C=O)O[C@@H](CO)[C@H](O)[C@H]1O,0.247%,–
O=C(/C=C/c1cccc(F)c1)NC1CC1,-14.1%,–
CCOc1cc(-c2nccc3cc(OC)c(OC)cc23)cc(OCC)c1OCC,-0.0359%,–
CC(C)(C)CC(C)(C)c1ccc(OCCO)cc1,0.0617%,–
OC[C@H]1O[C@@](CO)(O[C@H]2O[C@H](CO)[C@@H](O)[C@H](O)[C@H]2O)[C@@H](O)[C@@H]1O,2.83%,–
C=C(C)C1CC=C(C)CC1 (stereo not given),0.833%,–
CCCOc1cc(N)ccc1C(=O)OCCN(CC)CC,-12.2% [at 24.9 µM],–
CN1C(=O)OC(C)(C)C1=O,-0.944% [at 24.9 µM],–
CC(CCc1ccc(O)cc1)NCC(O)c1ccc(O)cc1 (stereo not given),5.9%,–
CC(C)[C@@H](N)C(=O)O,0.158%,–
COc1cc(S(C)=O)ccc1-c1nc2ncccc2[nH]1 (stereo not given),1.11%,–
CCCCCCOC(=O)c1cccnc1,-19.5%,–
CC(C)(Oc1ccc(C2CCCc3ccccc32)cc1)C(=O)O (stereo not given),-21.3%,–
COc1ccc2nc(NC(=O)Nc3ccccc3)sc2c1,–,0.721 µM (active)
O=[N+]([O-])c1c(Cl)cccc1-c1c[nH]cc1Cl,-14%,–
CCN(CC)C(=O)c1cccnc1,0.504%,–
Cc1cccc(C)c1NC(=O)C1CCCCN1C (stereo not given),-3.44%,–
O=C(O)CC/C=C\CC[C@@H]1[C@@H](N2CCCCC2)[C@@H](O)C[C@@H]1OCc1ccc(-c2ccccc2)cc1,-2.81%,–
